From PubChem BioAssay (NCI)
Compounds without any hit were thinned out: in the full panel of roughly 83,000, 20% have a hit.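 Note: values are percent growth. 100 is the growth of untreated cells, values between 100 and 0 indicate rising inhibition; between -100 and 0 indicates cell death.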 A number with no mark means an inactive call. Active and inactive are the calls of the source. Rule for the calls: active = growth percent below 10; inactive = the rest.

Tests used:
Test in all cases: NCI-60 one-dose screen, 48 h (100 = growth as untreated, 0 = no growth, -100 = all killed)
HCT-15 colon = settings: 10 µM unless noted
HT29 colon = settings: 10 µM unless noted
U251 CNS = settings: 10 µM unless noted
PC-3 prostate = settings: 10 µM unless noted
UACC-62 melanoma = settings: 10 µM unless noted
LOX IMVI melanoma = settings: 10 µM unless noted
SK-MEL-28 melanoma = settings: 10 µM unless noted
SK-MEL-2 melanoma = settings: 10 µM unless noted
EKVX NSCLC = settings: 10 µM unless noted
SN12C renal = settings: 10 µM unless noted
UO-31 renal = settings: 10 µM unless noted
TK-10 renal = settings: 10 µM unless noted
ACHN renal = settings: 10 µM unless noted
CAKI-1 renal = settings: 10 µM unless noted
CCRF-CEM leukemia = settings: 10 µM unless noted
MOLT-4 leukemia = settings: 10 µM unless noted
SNB-75 CNS = settings: 10 µM
SNB-19 CNS = settings: 10 µM unless noted
SK-MEL-5 melanoma = settings: 10 µM unless noted
A498 renal = settings: 10 µM unless noted

Row | SMILES | growth (HCT-15 colon) | growth (HT29 colon) | growth (U251 CNS) | growth (PC-3 prostate) | growth (UACC-62 melanoma) | growth (LOX IMVI melanoma) | growth (SK-MEL-28 melanoma) | growth (SK-MEL-2 melanoma) | growth (EKVX NSCLC) | growth (SN12C renal) | growth (UO-31 renal) | growth (TK-10 renal) | growth (ACHN renal) | growth (CAKI-1 renal) | growth (CCRF-CEM leukemia) | growth (MOLT-4 leukemia) | growth (SNB-75 CNS) | growth (SNB-19 CNS) | growth (SK-MEL-5 melanoma) | growth (A498 renal)
1 | COc1cccc(/C=C2\Oc3cc(OCCCN4CCCC4)ccc3C2=O)c1OC | 76.2% | 48.6% | 93.2% | 91.9% | 98.9% | 89.2% | 105% | 105% | 93% | 95.2% | 79.3% | 104% | 102% | 93.1% | 85.1% | 91.5% |  |  |  | 
2 | COc1ccc2c(c1)[nH]c(=O)c1c3cc(OC)ccc3cn21 | 4.49% (active) |  | -47.6% (active) | 0.628% (active) | 41.9% | -76.9% (active) | 62.3% | 71.7% | 48.7% | 32.7% | 28.6% | 48.7% | 19.1% | 41.3% | -58.8% (active) | 26.2% | 74.8% | 25.8% | 5.31% (active) | 51.7%
3 | C=C(C)[C@@H]1C[C@@H]2Cc3cc(F)ccc3N1O2 | 92.9% |  | 89.5% | 95% | 95% | 94.6% | 107% | 98.1% | 85.9% | 98.6% | 77.4% | 97% | 95.4% | 98% | -47.4% (active) |  | 95.9% | 105% | 95.3% | 95.2%
4 | COc1ccc(-c2ccc(C)n2-c2ccc(-c3nc4cc(Cl)ccc4s3)cc2)cc1 | 105% | 100% | 98.2% | 113% | 85.2% | 95.8% | 125% |  | 90.3% | 90.5% | 85% | 81.6% | 108% | 79.9% |  |  |  |  | 97.9% | 91.4%
5 | NC(=S)N/N=C1\CCCC(C(F)(F)F)C1 (stereo unspecified) | 90.5% |  | 107% | 69.6% | 100% | 78% | 111% | 102% | 84.7% | 85.1% | 64.8% | 112% | 91.8% | 87.5% | 45.5% | 74.5% | 87.3% | 100% | 116% | 128%
6 | Oc1ccc(Cl)cc1-c1cc(-c2ccc(F)cc2)n[nH]1 | 30% | 98.7% | 63.8% | 63.8% | 59.2% | 61.3% | 105% |  | 50.6% | 66.6% | 37.5% | 114% | 74.3% |  |  | 60.9% |  |  | 45.2% | 69.6%
7 | CN(C)c1ncnc2c1ccn2C1OC(CO)C(O)C1O (stereo unspecified) | 14.3% |  | 97% | 13% | 93.4% | 3.02% (active) | 82.5% | 54.9% | 60.5% | 17.8% | 24.8% | 40.9% | 32.3% | 34.7% | 10.7% | 9% (active) | 27% | 73.8% | 89.5% | 68%
8 | COc1ccc(-c2ccc(-c3ccc(-c4ccc(C(=N)N)cc4)s3)s2)cc1OC | -68.8% (active) | -60.2% (active) | 46.4% | 70.6% | 94.1% |  | 93% | 105% | -8.09% (active) | 91.7% | 74.4% | -78.8% (active) | 95.5% | 93.2% |  | 14.6% |  |  | 93.8% | 48.6%
9 | NNc1cccc(/C=C/c2ccccc2)cc1=O | 33% |  | 48.5% | 61.3% | 54.5% | 33.4% | 81.9% | 83.1% | 47.9% | 71.6% | 24.9% | 70.7% | 37.5% | 12.7% | 14.1% | 37.6% | 81.3% | 67.7% | 62.6% | 83.9%
10 | CCOc1cc2c(Cl)ncnc2c(OCC)c1OCC | 55.1% | 78.4% | 82.6% | 18.1% | 64.3% | 83.1% | 58.1% | 52.2% | 88.4% | 94% | -17.7% (active) | 105% | 60.1% |  | 11.2% | 21.7% |  |  | 77.4% | 91.1%
11 | Cn1c(=O)c2[nH]c(C3CC=CCC3)nc2n(C)c1=O (stereo unspecified) | 106% |  | 105% | 87.6% | 96% | 105% | 117% | 97.6% | 113% | 99.4% | 72.3% | 112% | 101% | 118% | 104% | 123% | 93.9% | 100% | 111% | 105%
12 | COc1cc(/C=C/C(=O)c2cccc(-n3cc(-c4cc(OC)c(OC)c(OC)c4)[nH]c3=O)c2)cc(OC)c1OC | -4.5% (active) |  | -41% (active) | 9.89% (active) | 7.42% (active) | -55% (active) | 4.45% (active) | -2.34% (active) | 51.6% | 11.5% | 6.2% (active) | 27.8% | -57.6% (active) | -24.2% (active) | -1.54% (active) | -16% (active) | 44.6% | 56.6% | 27% | 76.4%
13 | C=C(C)[C@@H]1C[C@@H]2Cc3cc(Cl)ccc3N1O2 | 97.9% |  | 94.5% | 96.5% | 94.9% | 99.3% | 108% | 130% | 84.7% | 102% | 100% | 129% | 99% | 95.9% | -70.8% (active) |  | 99.2% | 105% | 95.8% | 96.3%
14 | O=c1[nH]c(-c2ccccc2)nc(CN2CCCCC2)c1O | 113% |  | 103% | 105% | 98.6% | 97.4% | 111% | 111% | 112% | 93.9% | 95.1% | 108% | 106% | 91.5% | 96.8% | 120% | 96.3% | 97.3% | 111% | 111%
15 | CCN(CC)c1ccc(N=O)cc1 | 3.87% (active) | -3.9% (active) | 42.9% | 44.6% | 73.4% | 15% | 88.3% | 90.8% | 91.1% | 56.3% | 26% | 47.3% | 6.07% (active) |  |  | 44.9% |  |  | 87.2% | 100%
16 | O=c1cc(Cc2ccc([N+](=O)[O-])cc2)[nH]c(=O)[nH]1 | 96.6% |  | 103% | 92.6% | 99.9% | 103% | 114% | 94.6% | 115% | 98.4% | 67% | 97.9% | 98.1% | 110% | 91.1% | 94.9% | 94.4% | 97% | 109% | 110%
17 | CC(C)(C)n1cc(-c2ccnc(NCCCNS(=O)(=O)c3ccc(F)cc3)c2)c(-c2cccc(O)c2)n1 | 0.588% (active) | 13.9% | 50.5% | 27.5% | 59.8% | -51.5% (active) | 39.2% | 52.2% | 49.8% | 53.4% | 59.4% | 97.6% | 38.2% |  | 35.7% | 34.2% |  |  | 13.3% | 59%
18 | O=C1/C(=C/c2ccccc2)Oc2ccc(O)c(I)c21 | 94.5% | 105% | 93% | 89.6% | 86.1% | 93.8% | 112% | 95.3% | 50.8% | 85.7% | 58.5% | 181% | 103% | 78.6% | 94.7% | 95.6% |  |  |  | 
